Binding signal data for four molecules are collected here from PMC12864922, “TDP-43 directly inhibits mRNA accumulation in neurites through modulation of mRNA stability”.

B1: ENSMUSG00000029028.98|Lrrc47 (ssRNA)
RNA: GGGAGUUCUACAGUCCGACGAUCGCUUCGAUAUCCGCAUGCUAUGUGGGUGUGCUGUAGAUUCUGUGUAACUGGUUCUUUGCUGUUUCUCUGGGUGUUUUAAGGUGUCUGCUUUUGUCCAGGUGACUGUGGUAAUGUGAGUUUGCAUCAUCAUCAUAGCUCCAAUGUGACUCUCCUGUCUCCUGUCCUCAUGGAUCACUCAGUAACUGCUGGGGAUGUUCUGAAUCAUGUGGCCUGUGGCCGUGCUGGAGAGUCAGGUUGAACGCAGGCAUUCUAUUGAACAGUAUUUAUUUUUCUACAACAUCUCUUGCGGUCGCACUAGUGUGGAAUUCUCGGGUGUCAAGG
B2: ENSMUSG00000090935.301|Synj2bp|248:252 (ssRNA)
RNA: GGGAGUUCUACAGUCCGACGAUCGCUUCGAUAUCCGCAUGCUAGCCUUAGUUGCUAUUUUACAGUACUGUUAAAGGAUCCAUUGGCAUGGGAUGGGAAGCAGCAGGGCCCAAUCAACCAUCAAGACAUCUGAAAAAGAUCAUGUCUCAAGGUGGCACUUGAGCCUUCAAAACUGCUUAACAAUUCUCAGUUUCUAGUGUCAGACAAAAAGCCUAAGGGAAGGAACUGCCCUCCUGGUAGGAUGGACCUGAAUCAGCCUGCUUCUGACUGAGUUAGGAUGAGAAGGCAUUGCAUACGGUUUUCUCUCUUGCGGUCGCACUAGUGUGGAAUUCUCGGGUGUCAAGG
B3: ENSMUSG00000032194.203|Kank2 (ssRNA)
RNA: GGGAGUUCUACAGUCCGACGAUCGCUUCGAUAUCCGCAUGCUACUGCACCUUUCUCUAACUGGGGUUCCUUUCUGGCCCCAGGAUCUCAGUGUGGUUCGUGGGGGGAUUUUGUUGUUGUUUCUUUGUUUCUUUUCUUCAUAAAGAAGAAAAAGGAAACAACUUCUAGAUGUGCCUUGCGAUAGGGAGGACUUUGUCCUCUCAAGUCUCCCUGUCGUAUCCAGAUCACAGCUGAACCCACUGGGCCUUGGCGCCAAACCUCAGCAGGGCAGCAUUGAGACUCAUGGACUAAAGGAAAGUGUUCACUCUUGCGGUCGCACUAGUGUGGAAUUCUCGGGUGUCAAGG
B4: ENSMUSG00000043670.75|Diras1|97:102 (ssRNA)
RNA: GGGAGUUCUACAGUCCGACGAUCGCUUCGAUAUCCGCAUGCUAUUUGAUCCCUGUGGAUCUGAAAACAGGGACCUGGCUAAGGAACUGCUCAUCCCAGUCAGGCCCAGAGAGGUUACCUUGCCUCUCCAUCUCUGUCCCACACACCCCAGCCAUGCCCACUGUCCCUGUCCCUCACAUUCUAUCACUGUGACCUCUGGGGAGUGCCCAUUGACCUCAUCUUCCUUCACUAAUAUCUUAUUUCUUUCACCUGAUCCUGUCCUUUCCCCGUGACCUCUGACCUGUGGCCUUCCCUGGGUCCAGAACUCUUGCGGUCGCACUAGUGUGGAAUUCUCGGGUGUCAAGG

Whole data set: some 9,900 sequences, median “r (bound/input frequency ratio)” near 0.7, cut for the highest 2% near 6.5. The list comes from a sample in which the highest values are over-represented; it also holds similar and randomly drawn sequences.

Chain of TDP-43 (Q13148 whole entry): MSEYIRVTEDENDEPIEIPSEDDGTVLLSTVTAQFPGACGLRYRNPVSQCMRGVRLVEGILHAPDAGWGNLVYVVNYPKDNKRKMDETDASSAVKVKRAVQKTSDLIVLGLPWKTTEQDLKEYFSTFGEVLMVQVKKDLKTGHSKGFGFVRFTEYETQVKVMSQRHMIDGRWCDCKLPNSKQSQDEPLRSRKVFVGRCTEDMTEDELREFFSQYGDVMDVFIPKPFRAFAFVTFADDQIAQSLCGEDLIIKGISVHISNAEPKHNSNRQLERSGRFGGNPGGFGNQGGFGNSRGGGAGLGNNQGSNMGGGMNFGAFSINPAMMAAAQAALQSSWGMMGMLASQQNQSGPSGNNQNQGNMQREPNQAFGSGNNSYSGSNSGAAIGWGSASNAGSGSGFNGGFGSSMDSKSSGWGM

The assay has as its target TDP-43 (Homo sapiens, UniProt Q13148 1-414). In words: RNA Bind-n-Seq with designed 260-mer pool; 25 mM Tris-HCl, 150 mM KCl, 3 mM MgCl2, BSA (printed 500 mg/mL), 20 units/mL SUPERase IN; pH not stated; 500 nM RNA pool, 1 h, 4 C; TDP-43 5, 50, 500 nM; high values mean tight binding. The following applies: protein: recombinant; tags: SBP (GST cleaved off with PreScission; pGEX-GST-SBP). A digest of the protocol:
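Recombinant SBP-tagged TDP-43 at 5, 50 or 500 nM was captured on streptavidin beads, then incubated 1 h at 4 °C with 500 nM of an in vitro-transcribed 260-nt 3′ UTR oligo pool in 25 mM Tris-HCl, 150 mM KCl, 3 mM MgCl2, BSA and SUPERase IN. Bound RNA was washed, eluted with biotin, reverse transcribed, PCR-amplified and sequenced. Binding is R, each oligo's mapped-read-normalized abundance in the bound sample divided by its abundance in input. Duplicates used two independent protein batches.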
As for B1, the binding signal is 1.29 R (bound/input frequency ratio).

Regarding B2, the binding signal is 0.248 R (bound/input frequency ratio). In the case of B3 it was 0.26 R (bound/input frequency ratio); in that of B4, 2.78 R (bound/input frequency ratio).
